# Assay results as given in PubChem BioAssay.
# Where “and” joins values, the source holds several entries; their conditions need not be identical. Equal entries are not always repeated. Calls of active or inactive are those of the source.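 Rule for the calls, unless noted: active = normalized viability below 100% at a tested concentration; inactive = the rest.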
# How the values were obtained:
# [1] = signal quenchers or enhancers, Cy5 substrate/SSB – biochemical, NIH Clinical Collection, E. coli SSB, artefact control for HCV NS3 helicase inhibitor project (AID 743268; call rule not given here); conditions: Cy5-oligo bound E. coli SSB, fluorescence interference
# [2] = system: Hepatitis C virus NS3 helicase; test: blockers of NS3h binding to DNA – biochemical, fluorescence polarization, NIH Clinical Collection, primary screen (AID 743270; call rule not given here); conditions: NS3 helicase binding to Cy5-dT15 DNA, stronger effect = higher value, concentration not given here
# [3] = molecular target: Single-stranded DNA-binding protein (Escherichia coli (strain K12)) (UniProt P0AGE0); test: SSB-ssDNA binding inhibitors – biochemical, fluorescence polarization, NIH Clinical Collection, counter-screen for HCV NS3 helicase inhibitor project (AID 743271; in the data active = inhibition above about 28%); conditions: E. coli SSB-DNA binding, stronger effect = higher value, concentration not given here
# [4] = compounds distorting NS3 helicase fluorescence signal – biochemical, NIH Clinical Collection, artefact control for HCV NS3 helicase inhibitor project (AID 743272; call rule not given here;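 note: HCV NS3 helicase with a Cy5 labelled single stranded DNA probe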); conditions: fluorescence interference counterscreen, HCV NS3 helicase assay; stronger effect = lower value
# [5] = modulation of C. elegans fzo-1 (AID 1259413; call rule not given here;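 note: fzo-1 mutant C. elegans worms in liquid wells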); conditions: C. elegans fzo-1 modulator screen, mean read-out; stronger effect = higher value
# [6] = EMT-state selective cytotoxicity in co-culture – imaging, PC-3E GFP, TEM4-18 mCherry, primary screen (AID 1345086;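 active = compounds killing one labelled cell type while sparing the other, by normalised counts and ratio limits, not self-fluorescent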;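 for all read-outs here: cells exposed to compound for 72 h before imaging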;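 for red/green cell ratio (normalised): normalised mesenchymal count divided by normalised epithelial count so high means epithelial killing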); conditions: PC-3E GFP / TEM4-18 mCherry co-culture, imaging cell counts, at 1 µM; for red/green cell ratio (normalised): actives lie on both sides, counts scaled to control wells, 1 = unselective
# [7] = MELAS cybrid and Rieske KO viability enhancers – cell-based, MELAS cybrids, Rieske KO mouse fibroblasts, CellTiter-Glo, primary screen (AID 1508586;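 active = mean z-score across replicates of 1.96 or higher in either the MELAS or the Rieske mutant cell line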;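 note: z relative to plate mean and SD of compound and empty wells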); conditions: low glucose
# [8] = drug combination growth inhibition, ovarian cancer – cell-based, oncology-focused library, rucaparib conditional, profiling panel (AID 1508598); conditions: patient-derived ovarian cancer cells, CellTiter-Glo viability, 144 h, stronger effect = lower value
# F380Y = test: BK channel mutant inhibitors and activators – cell-based, U2OS BacMam, thallium flux, beta subunits, selectivity assay, profiling panel (AID 1259406;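 active = thallium flux through the channel raised or lowered by more than 3 SD from vehicle-only wells, actives on both sides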;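 note: initial slope of Thallos dye fluorescence rise after thallium is added; log ratio against the mean of 0.3% DMSO vehicle wells on the same plate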); conditions: U2OS BacMam BK variants, at 30 µM
# F380Y/beta1 = test: as above; conditions: U2OS BacMam BK variants, at 30 µM
# F380Y/beta2Delta = test: as above; conditions: U2OS BacMam BK variants, at 30 µM
# F380Y/beta4 = test: as above; conditions: U2OS BacMam BK variants, at 30 µM
# [9] = molecular target: Calcium-activated potassium channel subunit alpha-1 (Homo sapiens) + Leucine-rich repeat-containing protein 26 (Homo sapiens) (UniProt Q12791+Q2I0M4); test: as above; conditions: U2OS BacMam BK variants, F380Y/Slo1WT/gamma1, at 30 µM
# Calcium-activated potassium channel subunit alpha-1 (Homo sapiens) + Leucine-rich repeat-containing protein 26 (Homo sapiens), sequence (Q2I0M4 whole entry, looked up, one chain of several): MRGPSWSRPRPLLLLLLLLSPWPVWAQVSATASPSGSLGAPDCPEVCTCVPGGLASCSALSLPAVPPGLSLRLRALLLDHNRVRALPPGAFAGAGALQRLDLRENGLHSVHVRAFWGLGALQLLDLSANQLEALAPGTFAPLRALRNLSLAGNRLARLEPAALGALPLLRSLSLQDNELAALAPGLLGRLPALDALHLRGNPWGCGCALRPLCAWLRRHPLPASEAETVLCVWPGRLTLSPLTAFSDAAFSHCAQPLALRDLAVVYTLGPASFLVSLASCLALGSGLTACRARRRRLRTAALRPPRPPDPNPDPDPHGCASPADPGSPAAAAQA
# R275C = test: as above; conditions: U2OS BacMam BK variants, at 30 µM
# R275C/beta1 = test: as above; conditions: U2OS BacMam BK variants, at 30 µM
# R275C/beta2Delta = test: as above; conditions: U2OS BacMam BK variants, at 30 µM
# R275C/beta4 = test: as above; conditions: U2OS BacMam BK variants, at 30 µM
# R275C/Slo1WT/beta2 = test: as above; conditions: U2OS BacMam BK variants, at 30 µM
# [10] = P. berghei load reduction in hepatocytes – cell-based, HepG2, luciferase luminescence, HepG2 viability, primary screen (AID 624349; in the data active = parasite load remaining mostly below about 12%, no sharp cut-off; inactive = mostly above about 10%;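 note: 100% = mean of DMSO negative control wells on the same plate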); conditions: P. berghei liver stage in HepG2, luciferase luminescence, concentration not given here; parasite load remaining: stronger effect = lower value; viability: measured here: HepG2 viability without parasites
# [11] = viability loss with induced miR-34 in A549 – imaging, A549 dox-inducible miR-34, nuclei and caspase counts, primary screen (AID 1347080;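 active = compounds whose cell count with miR-34 switched on is under 0.7 times the count with it off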); conditions: A549 miR-34 inducible, Hoechst nuclei count, 48 h
# [12] = measured here: epithelial PC-3E GFP cell survival
# [13] = measured here: mesenchymal TEM4-18 mCherry cell survival
# [14] = MELAS cybrid survival, CellTiter-Glo 48 h, stronger effect = higher value
# [15] = Rieske KO mouse fibroblast survival, CellTiter-Glo 72 h
compound,measurement,setting,value
O=C(c1ccc(OCCN2CCCCC2)cc1)c1c(-c2ccc(O)cc2)sc2cc(O)ccc12,fluorescence ratio,[1],1.04 (inactive)
same,inhibition,[2],-7.73% (inactive)
same,inhibition,[3],4.1% (inactive)
same,fluorescence ratio,[4],0.8 (active)
same,mean signal,[5],205 (inactive)
same,red/green cell ratio (normalised),[6],1.03 (inactive)
same,normalised cell number,[6]; [12],0.9
same,normalised cell number,[6]; [13],0.93
same,z-score,[7]; [14],-0.537 (inactive) and -0.644 (inactive) and -0.85 (inactive)
same,z-score,[7]; [15],0.306 and -0.238 and 0.0318
same,viability,"[8]; at 0.000305 µM, OCI-C5x cells, with rucaparib 10 µM, 100% = cells with rucaparib alone",108% (inactive)
same,viability,"[8]; at 0.000305 µM, OCI-C5x cells, without rucaparib",112% (inactive)
same,viability,"[8]; at 0.000305 µM, OCI-P5x cells, with rucaparib 20 µM, 100% = cells with rucaparib alone",101% (inactive)
same,viability,"[8]; at 0.000305 µM, OCI-P5x cells, without rucaparib",110% (inactive)
same,viability,"[8]; at 0.00122 µM, OCI-C5x cells, with rucaparib 10 µM, 100% = cells with rucaparib alone",116% (inactive)
same,viability,"[8]; at 0.00122 µM, OCI-C5x cells, without rucaparib",116% (inactive)
same,viability,"[8]; at 0.00122 µM, OCI-P5x cells, with rucaparib 20 µM, 100% = cells with rucaparib alone",97.6% (active)
same,viability,"[8]; at 0.00122 µM, OCI-P5x cells, without rucaparib",103% (inactive)
same,viability,"[8]; at 0.00488 µM, OCI-C5x cells, with rucaparib 10 µM, 100% = cells with rucaparib alone",131% (inactive)
same,viability,"[8]; at 0.00488 µM, OCI-C5x cells, without rucaparib",107% (inactive)
same,viability,"[8]; at 0.00488 µM, OCI-P5x cells, with rucaparib 20 µM, 100% = cells with rucaparib alone",79.4% (active)
same,viability,"[8]; at 0.00488 µM, OCI-P5x cells, without rucaparib",94.8% (active)
same,viability,"[8]; at 0.0195 µM, OCI-C5x cells, with rucaparib 10 µM, 100% = cells with rucaparib alone",113% (inactive)
same,viability,"[8]; at 0.0195 µM, OCI-C5x cells, without rucaparib",110% (inactive)
same,viability,"[8]; at 0.0195 µM, OCI-P5x cells, with rucaparib 20 µM, 100% = cells with rucaparib alone",90% (active)
same,viability,"[8]; at 0.0195 µM, OCI-P5x cells, without rucaparib",94.3% (active)
same,viability,"[8]; at 0.0781 µM, OCI-C5x cells, with rucaparib 10 µM, 100% = cells with rucaparib alone",121% (inactive)
same,viability,"[8]; at 0.0781 µM, OCI-C5x cells, without rucaparib",107% (inactive)
same,viability,"[8]; at 0.0781 µM, OCI-P5x cells, with rucaparib 20 µM, 100% = cells with rucaparib alone",118% (inactive)
same,viability,"[8]; at 0.0781 µM, OCI-P5x cells, without rucaparib",125% (inactive)
same,viability,"[8]; at 0.313 µM, OCI-C5x cells, with rucaparib 10 µM, 100% = cells with rucaparib alone",114% (inactive)
same,viability,"[8]; at 0.313 µM, OCI-C5x cells, without rucaparib",118% (inactive)
same,viability,"[8]; at 0.313 µM, OCI-P5x cells, with rucaparib 20 µM, 100% = cells with rucaparib alone",105% (inactive)
same,viability,"[8]; at 0.313 µM, OCI-P5x cells, without rucaparib",104% (inactive)
same,viability,"[8]; at 1.25 µM, OCI-C5x cells, with rucaparib 10 µM, 100% = cells with rucaparib alone",134% (inactive)
same,viability,"[8]; at 1.25 µM, OCI-C5x cells, without rucaparib",117% (inactive)
same,viability,"[8]; at 1.25 µM, OCI-P5x cells, with rucaparib 20 µM, 100% = cells with rucaparib alone",89.1% (active)
same,viability,"[8]; at 1.25 µM, OCI-P5x cells, without rucaparib",101% (inactive)
same,viability,"[8]; at 5 µM, OCI-C5x cells, with rucaparib 10 µM, 100% = cells with rucaparib alone",124% (inactive)
same,viability,"[8]; at 5 µM, OCI-C5x cells, without rucaparib",109% (inactive)
same,viability,"[8]; at 5 µM, OCI-P5x cells, with rucaparib 20 µM, 100% = cells with rucaparib alone",40% (active)
same,viability,"[8]; at 5 µM, OCI-P5x cells, without rucaparib",63.8% (active)
same,log fold change Tl+ flux,F380Y,0.0852 (inactive)
same,log fold change Tl+ flux,F380Y/beta1,0.00638 (inactive)
same,log fold change Tl+ flux,F380Y/beta2Delta,0.0463 (inactive)
same,log fold change Tl+ flux,F380Y/beta4,0.0721 (inactive)
same,log fold change Tl+ flux,[9],-0.00263 (inactive)
same,log fold change Tl+ flux,R275C,0.0285 (inactive)
same,log fold change Tl+ flux,R275C/beta1,0.00107 (inactive)
same,log fold change Tl+ flux,R275C/beta2Delta,0.0378 (inactive)
same,log fold change Tl+ flux,R275C/beta4,0.0617 (inactive)
same,log fold change Tl+ flux,R275C/Slo1WT/beta2,-0.0543 (inactive)
CN(C)CCOc1ccc(/C(=C(/CCCl)c2ccccc2)c2ccccc2)cc1,parasite load remaining,[10],2.65% (inactive) and 4% (inactive)
same,viability,[10],97.2% and 73.5%
same,fluorescence ratio,[1],0.79 (active)
same,inhibition,[2],-1.97% (inactive)
same,inhibition,[3],20.1% (inactive)
same,fluorescence ratio,[4],0.82 (inactive)
same,mean signal,[5],204 (inactive)
same,red/green cell ratio (normalised),[6],0.97 (inactive)
same,normalised cell number,[6]; [12],1.07
same,normalised cell number,[6]; [13],1.04
same,fold change,"[11]; stronger effect = lower value, cell number ratio, induced over uninduced",0.93 (inactive) and 0.787 (inactive)
same,fold change,[11]; measured here: relative caspase fold change +Dox/-Dox,0.696 and 1.39
same,cell count,"[11]; measured here: total cells with miR-34 induction, stronger effect = lower value",6550 and 5410
same,cell count,[11]; measured here: total cells without miR-34 induction,7040 and 6880
same,z-score,[7]; [14],-2.09 (inactive) and -0.316 (inactive)
same,z-score,[7]; [15],-0.803 and -1.13
same,log fold change Tl+ flux,F380Y,0.00227 (inactive)
same,log fold change Tl+ flux,F380Y/beta1,-0.0377 (inactive)
same,log fold change Tl+ flux,F380Y/beta2Delta,0.0156 (inactive)
same,log fold change Tl+ flux,F380Y/beta4,0.0185 (inactive)
same,log fold change Tl+ flux,[9],-0.0413 (inactive)
same,log fold change Tl+ flux,R275C,-0.0555 (inactive)
same,log fold change Tl+ flux,R275C/beta1,0.25 (active)
same,log fold change Tl+ flux,R275C/beta2Delta,-0.123 (active)
same,log fold change Tl+ flux,R275C/beta4,-0.0377 (inactive)
same,log fold change Tl+ flux,R275C/Slo1WT/beta2,-0.045 (inactive)
